In paper PMC7822874, “Chemoprotective antimalarials identified through quantitative high-throughput screening of Plasmodium blood and liver stage parasites” (Scientific Reports, 2021):
Read-outs that look alike come from different tables or passages of the source.

Test system: P. berghei-ANKA-GFP-LucCON liver stage parasites in HepG2-A16-CD81EGFP cells
Conditions: 48 h

| SMILES | % viability (1 µM) | % viability (3 µM) |
| --- | --- | --- |
| COC(=O)C1=C(C)NC(C)=C(C(=O)OCCCN2CCC(c3ccccc3)(c3ccccc3)CC2)C1c1cccc([N+](=O)[O-])c1 (stereo not shown) [NCGC00163135] | 0.1886 | 0.1117 |
| COc1ccc(-c2c[n+](CC(=O)c3cccs3)c3n2CCC3)cc1 [MLS000333575] | 1.153 | 0.8461 |
